Columns and labels:
Test in all cases: PBM binding z-score (relative to random genomic background probes); higher = stronger binding; sequences stand for … in GC…GCGATTGACAGCGTAGAATGAAGG
[1] = tested on: RARb homodimer (NR concentration 270 nM)
Method in brief: (§1)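 Probes were double-stranded and carried 34-nt variable regions with direct-repeat seeds, single-nucleotide variants, half-site ablations and random human genomic background sequences, printed on custom Agilent 4×180K protein-binding microarrays. Arrays were incubated 1 h with ligand-free nuclear receptor dimers in PBS pH 7.4, 2% milk, 0.02% Triton X-100, 1 mM DTT, 0.2 mg/mL BSA and 0.4 mg/ml salmon testes DNA. Antibodies against each partner (one per run) detected binding, and scanned fluorescence was regression-normalized. Binding z-scores use the random background probes as reference.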

[2] = tested on: RARg:RXRa (NR concentration 270 nM, RXRa partner concentration 90 nM)
Method in brief: as §1

[3] = tested on: RARg homodimer (NR concentration 270 nM)
Method in brief: as §1

[4] = tested on: RXRa DBDmut IVT, anti-RXR (DBD mutation: RXRa K156A/R161A, NR concentration 90 nM)
Method in brief: as §1

[5] = tested on: RXRa homodimer (NR concentration 180 nM)
Method in brief: as §1

[6] = tested on: THRa:RXRa (NR concentration 90 nM, RXRa partner concentration 90 nM)
Method in brief: as §1

[7] = tested on: THRa homodimer (NR concentration 90 nM)
Method in brief: as §1

[8] = tested on: VDR homodimer (NR concentration 270 nM)
Method in brief: as §1

TCCTATAGGTAATACAGGTGAAAGTCGGCATCTA
PBM binding z-score [1]: 0.461 | PBM binding z-score [2]: 0.471 | PBM binding z-score [3]: 0.243 | PBM binding z-score [4]: 1.05 | PBM binding z-score [5]: 0.757 | PBM binding z-score [6]: 0.883 | PBM binding z-score [7]: 0.298 | PBM binding z-score [8]: -0.333

TGAATGAGGTTATAAGATCAGGGCACGTTGCAAA
PBM binding z-score [1]: 1.02 | PBM binding z-score [2]: 1.74 | PBM binding z-score [3]: 1.28 | PBM binding z-score [4]: 0.591 | PBM binding z-score [5]: 2.05 | PBM binding z-score [6]: 2.4 | PBM binding z-score [7]: 0.785 | PBM binding z-score [8]: 0.892

CAGCCTAGGTCAGGGCCAGTACAGGAGGAACGTT
PBM binding z-score [1]: 2.81 | PBM binding z-score [2]: 3.02 | PBM binding z-score [3]: 3.74 | PBM binding z-score [4]: -0.352 | PBM binding z-score [5]: 1.45 | PBM binding z-score [6]: 2.02 | PBM binding z-score [7]: 0.539 | PBM binding z-score [8]: -0.209

TCTAGTTGCTCAAAGGTCACACACTCGAAATGCG
PBM binding z-score [1]: 5.02 | PBM binding z-score [2]: 5.93 | PBM binding z-score [3]: 5.78 | PBM binding z-score [4]: 1.88 | PBM binding z-score [5]: 6.66 | PBM binding z-score [6]: 3.76 | PBM binding z-score [7]: 1.89 | PBM binding z-score [8]: 2.12

CCGACTGTGGCAAGGTTACCATAACGCACAGCCA
PBM binding z-score [1]: 1.13 | PBM binding z-score [2]: 0.293 | PBM binding z-score [3]: 0.461 | PBM binding z-score [4]: 0.0244 | PBM binding z-score [5]: 0.97 | PBM binding z-score [6]: 1.2 | PBM binding z-score [7]: 0.526 | PBM binding z-score [8]: 0.243

CCTAGTTGGTGAAGGTCACACACGCTATAGGTAC
PBM binding z-score [1]: 4.26 | PBM binding z-score [2]: 4.01 | PBM binding z-score [3]: 4.06 | PBM binding z-score [4]: 1.36 | PBM binding z-score [5]: 3.65 | PBM binding z-score [6]: 2.89 | PBM binding z-score [7]: 1.2 | PBM binding z-score [8]: 2.3

CGAACTAGGTCAGAACAGGACAGTGAGGGATGAT
PBM binding z-score [1]: 2.12 | PBM binding z-score [2]: 2.44 | PBM binding z-score [3]: 3.18 | PBM binding z-score [4]: 0.709 | PBM binding z-score [5]: 1.47 | PBM binding z-score [6]: 3.57 | PBM binding z-score [7]: 0.102 | PBM binding z-score [8]: -0.141

TCTTGTAGATCAACATGAGGTTAAGAAAGATCGA
PBM binding z-score [1]: 0.695 | PBM binding z-score [2]: 1.12 | PBM binding z-score [3]: 0.455 | PBM binding z-score [4]: 0.475 | PBM binding z-score [5]: 1.27 | PBM binding z-score [6]: 2.18 | PBM binding z-score [7]: 0.657 | PBM binding z-score [8]: 0.413

TCGAGTAGGTTAGAGGCATTCAGAATGGCGTCGA
PBM binding z-score [1]: -0.851 | PBM binding z-score [2]: -0.25 | PBM binding z-score [3]: -0.164 | PBM binding z-score [4]: -0.37 | PBM binding z-score [5]: 0.0736 | PBM binding z-score [6]: -1.08 | PBM binding z-score [7]: -1.15 | PBM binding z-score [8]: -0.449

CCGAGTAGGTTATGGGGCATTCATGCAACGGTGA
PBM binding z-score [1]: 0.909 | PBM binding z-score [2]: 0.699 | PBM binding z-score [3]: 0.725 | PBM binding z-score [4]: 0.0977 | PBM binding z-score [5]: 0.697 | PBM binding z-score [6]: 0.148 | PBM binding z-score [7]: -0.334 | PBM binding z-score [8]: 0.21

CAAACTAGGTCACGAAAGGTGAAAGTCGAATGAC
PBM binding z-score [1]: 4.73 | PBM binding z-score [2]: 5.68 | PBM binding z-score [3]: 6.37 | PBM binding z-score [4]: 1.59 | PBM binding z-score [5]: 5.25 | PBM binding z-score [6]: 4.82 | PBM binding z-score [7]: 1.92 | PBM binding z-score [8]: 0.591

TTACCAAGGTGAAAGGTCGTTGATGCACGCCTTG
PBM binding z-score [1]: 2.52 | PBM binding z-score [2]: 4.17 | PBM binding z-score [3]: 2.31 | PBM binding z-score [4]: 0.684 | PBM binding z-score [5]: 5.67 | PBM binding z-score [6]: 3.23 | PBM binding z-score [7]: 0.838 | PBM binding z-score [8]: 1.67

ACTATTAGTTGAGACGCGGGCAACCGATAGGTTG
PBM binding z-score [1]: -0.0528 | PBM binding z-score [2]: 0.00918 | PBM binding z-score [3]: 0.268 | PBM binding z-score [4]: 0.153 | PBM binding z-score [5]: -0.256 | PBM binding z-score [6]: -0.0691 | PBM binding z-score [7]: -0.769 | PBM binding z-score [8]: 0.135

AATTCAGGGTCATCGTAGGCCAGAGTACGCACAG
PBM binding z-score [1]: 3.87 | PBM binding z-score [2]: 6.21 | PBM binding z-score [3]: 5.46 | PBM binding z-score [4]: 3.82 | PBM binding z-score [5]: 7.13 | PBM binding z-score [6]: 4.78 | PBM binding z-score [7]: 2.24 | PBM binding z-score [8]: 4.01

TCTTGTAGATCAAGCAGGTTAAGAAGGCCTGAGT
PBM binding z-score [1]: 0.0999 | PBM binding z-score [2]: -0.137 | PBM binding z-score [3]: -0.293 | PBM binding z-score [4]: 0.295 | PBM binding z-score [5]: 0.317 | PBM binding z-score [6]: 0.354 | PBM binding z-score [7]: -0.512 | PBM binding z-score [8]: 0.00431

ATCGAAAGGTCGAAGGTGGGTATACCCACCCGAA
PBM binding z-score [1]: 2.02 | PBM binding z-score [2]: 3.9 | PBM binding z-score [3]: 3.4 | PBM binding z-score [4]: 0.146 | PBM binding z-score [5]: 4.23 | PBM binding z-score [6]: 1.81 | PBM binding z-score [7]: -0.334 | PBM binding z-score [8]: 0.567

CCTACTGGGCCAATGGTCATTGATTCCAATGCTC
PBM binding z-score [1]: 0.0691 | PBM binding z-score [2]: -0.0352 | PBM binding z-score [3]: 0.182 | PBM binding z-score [4]: -0.608 | PBM binding z-score [5]: -0.164 | PBM binding z-score [6]: -0.527 | PBM binding z-score [7]: -0.561 | PBM binding z-score [8]: -0.711
